DT40 TDP1 CPT = DT40-hTDP1 cell growth loss with CPT. Potency, µM (doses to about 46.2 µM), for inactives: at the top dose activity change, negative = growth inhibition, usual class: inhibitors. actives 12% (n = 420,000). chicken DT40 Tdp1-/-;hTDP1 cells + 20 nM CPT, ATP luminescence, 48 h; also: potency is read from the fitted curve at half-maximal effect; % is scaled to controls: 0 for no effect and ±100 for the full control effect; nearly all actives have a fitted effect of over 55% in size
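Chicken DT40 Tdp1-/- cells complemented with human TDP1, 400 cells/well, exposed to compounds plus 20 nM camptothecin for at least 48 h at 37 C; viability read as ATP content by CellTiter-Glo luminescence.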
ClpP mod = qHTS Assay for Activators of ClpP | ATP-dependent Clp protease proteolytic subunit (Bacillus subtilis (strain 168)), P80244 | Potency, µM (highest dose often 57.5 µM), without a hit: at the highest dose activity change, negative = active | AID 651965, 2013 | actives 1.9% (n = 340,000) | purified B. subtilis ClpP, FRET peptide cleavage, 20 min; active = well fitted falling curve with a large enough effect; inconclusive = small, poorly fitted or top-dose-only effect; inactive = no such curve, though single readings can be large or run the other way; also: potency is read from the fitted curve at half-maximal effect; the source files actives as falling curves though it sought activators and does not explain the sign; nearly all actives have a fitted effect of over 65% in size
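FRET quenching reversal measured ClpP activation: 10 microg/mL B. subtilis ClpP at pH 8 with the FRET-FV decapeptide, read at 430 nm after 320 nm excitation. The 20-min minus 0-min signal was scaled between DMSO/no-enzyme wells and ADEP (5.8 microM final).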
IL-1B inflam inh = inhibitors of inflammasome signaling (IL-1 beta secretion) | activity change, % at 57.5 µM | AID 743279 | THP-1 LPS/ATP IL-1B secretion, AlphaLISA, 16 h; active compounds read low | actives 4.7% (n = 360,000); in the data active = activity change below about -50%; inconclusive = mostly about -30% to -49%; also: % is scaled to controls: 0 for no effect and ±100 for the full control effect
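THP-1 cells pretreated 1 hr with compounds (up to 57.5 uM final), then stimulated with LPS (250 ng/mL final) plus ATP (1.25 mM final); secreted IL-1B measured by AlphaLISA after 16 hr, decreased signal indicating inhibition.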
TDP1 cell noCPT = qHTS for Inhibitors of human tyrosyl-DNA phosphodiesterase 1 (TDP1): qHTS in cells in absence of CPT; DT40 Tdp1-/- hTDP1 cells, no CPT, ATP luminescence, 48 h; Potency, µM (series often up to 46.2 µM), without a hit: at the top dose activity change, negative = growth inhibition, hits mostly inhibitors; actives 15% (n = 420,000); AID 686978, 2013; also: potency is read from the fitted curve at half-maximal effect; % is scaled to controls: 0 for no effect and ±100 for the full control effect; nearly all actives have a fitted effect of over 55% in size
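Chicken DT40 Tdp1-/- cells stably complemented with human TDP1 were seeded at 400 cells/well with DMSO in place of 20 nM camptothecin. After compound pinning, cells grew at least 48 hr at 37 °C; viability read by CellTiter-Glo luminescence.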
D3 ag = D3 dopamine receptor (human) agonism; D3R DiscoveRx beta-arrestin cells, luminescence, 90 min; actives 0.58% (n = 410,000); P35462; max activation, %; in the data active = max activation above about 30%; also: 0% is about no effect
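Cells at 1500/well, incubated overnight, then treated with pinned compounds (dopamine as control) for 90 min at 37 degrees C. DiscoveRx reagent added for 30 - 60 minutes at room temperature; luminescence read.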
D3 antag = D3 dopamine receptor (human) antagonism. actives 2.5% (n = 360,000). P35462. max response, negative = inhibition, %. AID 652054. D3R cells, DiscoveRx beta-arrestin luminescence, antagonist mode; active compounds read low; in the data active = max response below about -50%; inconclusive = no clear call, values can overlap the other calls; also: % is scaled to controls: 0 for no effect and ±100 for the full control effect
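Cells plated overnight at 1500 cells/well, then exposed to library compounds with dopamine controls for 90 minutes at 37 degrees C. DiscoveRx reagent added for 30–60 minutes at room temperature; luminescence read, quantitative HTS format.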
Active calls of the source: *; ? = inconclusive; nt = no result shown; [ ] = remark or other dose. Shown are actives, neighbours in structure and some others; about 21% of the full set was active somewhere. Unless noted, calls follow the shape of the dose curve; as a rule, active = well fitted inhibition curve with a large enough effect; inconclusive = small, poorly fitted or top-dose-only effect; inactive = flat fitted curve, though single readings scatter.

SMILES | DT40 TDP1 CPT | ClpP mod | IL-1B inflam inh | TDP1 cell noCPT | D3 ag | D3 antag
Cc1cccc(C(=O)Oc2ccc3ccc(O)cc3c2)c1 | ? | -1% | -10 | ? | 0 | -27
O=C(c1ccc(CN2CCc3ccccc3C2)cc1)N1CCN(c2ccc(F)cc2)CC1 | 16µM* | -1% | -63* | 13µM* | -9 | -65*
Cc1ccc(Cl)cc1NC(=O)c1oc2ccc(S(=O)(=O)N(C)C3CCCCC3)cc2c1C | 21µM* | ? | nt | ? | 3 | nt
O=[N+]([O-])c1cc([N+](=O)[O-])c2oc(-c3ccccc3)c(Br)c2c1O | ? | nt | 15 | 8.2µM* | -3 | -19
Cc1cccc(S(=O)(=O)Nc2cc(Cl)ccc2N2CCOCC2)c1 | 3% | nt | -1 | ? | -11 | -26
O=[N+]([O-])c1cccc(-c2nnn(C34CC5CC(CC(C5)C3)C4)n2)c1 | ? | -1% | -19 | 18µM* | -14 | ?
Cc1sc(NC(=O)c2ccc(OCC(C)C)cc2)c(C(N)=O)c1-c1ccc(Cl)cc1Cl | 9.2µM* | 1% | -17 | 7.3µM* | 3 | 9
Cc1ccc(/C=C/C(=O)NC(=S)Nc2ccc(S(=O)(=O)Nc3cc(C)on3)cc2)cc1 | 7% | nt | 45 | 1% | 7 | -1
C=CCc1c(C)nc(-c2ccccc2)nc1Nc1ccc(O)cc1 | ? | -3% | -97* | 15µM* | -2 | 46
COc1ccccc1N1CCN(C(=O)c2ccc(-c3ccccc3)cc2)CC1 | ? | 0% | -14 | 13µM* | -3 | 22
O=[N+]([O-])c1c(NCCCO)cc(Sc2ccc(Cl)cc2)c2nonc12 | 1.3µM* | -2% | -106* | 1.5µM* | -65 | -113*
Cc1cc(C)c(OCC(=O)Nc2nnc(C3CC3)s2)c(C)c1 | -26% | nt | 1 | -18% | -19 | 13
CC1CCCCC12NC(=O)N(CC(=O)Nc1sccc1C(N)=O)C2=O (stereo not drawn) | -27% | -3% | 22 | 9% | -2 | 5
O=[N+]([O-])c1ccc(N=Nc2ccc(O)c3ccccc23)cc1 | 15µM* | nt | -76* | 2.6µM* | -14 | -71*
CCOc1ccccc1O[C@H](c1ccccc1)[C@H]1CNCCO1 | 30µM* | -1% | -19 | 19µM* | -8 | 0
CCOC(=O)c1ccc(NC(=S)NCCC2=CCCCC2)cc1 | 29µM* | -14% | 28 | 21µM* | -4 | -6
O=C(Nc1ccc(F)cc1F)c1cc2nc(-c3ccco3)cc(C(F)(F)Cl)n2n1 | -4% | -5% | nt | -9% | -16 | nt
COc1cccc(/C=N/n2cnc3ccccc32)c1OC | ? | -9% | -15 | ? | 3 | 1
CCn1ccc(C(=O)Nc2ccccc2Cl)n1 | -12% | 0% | -8 | -7% | -10 | -96*
CC1=C(C(=O)Nc2cccnc2)C(c2ccc(F)cc2)n2nc(-c3cccc(C)c3)nc2N1 (stereo not drawn) | ? | -8% | nt | ? | 1 | nt
Cc1ccc(S(=O)(=O)CCC(=O)Nc2cccc(S(=O)(=O)N3CCCCCC3)c2)cc1 | ? | -1% | 23 | ? | 5 | -3
CC1=C(C(N)=O)C(c2ccccc2Br)n2ncnc2N1 (stereo not drawn) | 2% | -1% | nt | -2% | 6 | nt
COc1ccccc1CNC(=O)[C@H](C)NC(=O)C1CCN(C(=O)[C@H](CCSC)NC(=O)OC(C)(C)C)CC1 | -10% | 0% | -12 | -14% | -10 | 0
O=C(NCCN1CCCC(O)C1)c1cc(COc2ccc(F)cc2Cl)on1 (stereo not drawn) | -8% | 0% | -12 | 4% | 12 | -10
Cn1nc(C(F)(F)F)c(/C=N/OC(=O)c2ccccc2Cl)c1SCc1ccccc1Cl | ? | -2% | -2 | ? | -4 | -4
SMILES | DT40 TDP1 CPT | ClpP mod | IL-1B inflam inh | TDP1 cell noCPT | D3 ag | D3 antag
COc1cccc(/C=N/NC(=O)CNC(=O)c2ccncc2)c1O | ? | -2% | 1 | ? | -1 | 23
Cc1cccc(C)c1OCc1cc(C(=O)N2CCCC2c2nonc2C)no1 (stereo not drawn) | ? | -4% | -20 | ? | 6 | -6
COc1ccc(C[C@H]2CN3C(=NC[C@@H]3Cc3ccccc3)N2CCNC(=O)CCC2CCCCC2)cc1 | 13µM* | -1% | -21 | 16µM* | -32 | -62*
CCOC(=O)C1CCN(Cc2cc(Cl)c3ccccc3c2O)CC1 | 18µM* | nt | -14 | ? | -8 | ?
CCOC(=O)CCCCCC(=O)Nc1ccc2c(c1)CC(=O)N([C@H](C)CO)C[C@@H](C)[C@H](CN(C)Cc1ccc3c(c1)OCO3)O2 | ? | 2% | 7 | ? | 2 | 0
CN(c1ccccc1)S(=O)(=O)c1cccc(C(=O)NCC(=O)Nc2ccc(F)c(F)c2F)c1 | ? | 0% | -22 | 16µM* | -3 | -1
CCOC(=O)c1ccc(NC(=O)CN2C(=O)COc3ccc(Cl)cc32)cc1 | 13µM* | -4% | nt | 16µM* | -11 | nt
C[C@@H]1COC(=O)[C@H](Cc2ccc(F)cc2)C/C=C\C[C@@H](CC(=O)NCCO)C(=O)N1 | -1% | 0% | 6 | -10% | 37* | 10
Clc1cccc(-c2cccc3nccn23)c1Cl | ? | ? | -16 | ? | 2 | 0
COc1cc(OC)c(S(=O)(=O)NC(C)C)cc1S(=O)(=O)NC(C)C | 13% | nt | 8 | -4% | 13 | 8
CC(C)(C)NC(=O)CC1C[C@H](C(=O)N2CCCCC2)[C@@]2(CCc3ccccc3)c3[nH]c4ccccc4c3CCN2C1=O (stereo partly drawn) | -2% | 2% | -12 | -17% | -21 | 0
COc1ccccc1CCNC(=O)Cc1c(C)c2cc(Cl)c(O)cc2oc1=O | -27% | 4% | nt | -29% | 7 | nt
